Data taken from PubChem BioAssay AID588676 (Johns Hopkins Ion Channel Center, 2011).
The campaign covered roughly 310,000 compounds. About 3,900 (1.3%) were called active.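 The calls were made as follows: active = calcium-response B-score plate-corrected more than 3 library SD below zero, starting fluorescence within 5 deviations, no agonist response on first addition; inactive = the rest.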 Many of the other results were omitted from the sample, so actives are more common in it than they were.

molecular target: Mas-related G-protein coupled receptor member X1 (Homo sapiens) (UniProt Q96LB2); assay: blockade of BAM8-22-evoked MrgX1 calcium response – HEK293 cells, Fluo-4 calcium flux, primary screen (AID 588676); conditions: Fluo-4, BAM8-22 antagonism, at 10 µM; active compounds read low;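 as to B-score: peak minus trough fluorescence over baseline after final BAM8-22 challenge near maximal dose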
Sequence (Q96LB2 whole entry, looked up): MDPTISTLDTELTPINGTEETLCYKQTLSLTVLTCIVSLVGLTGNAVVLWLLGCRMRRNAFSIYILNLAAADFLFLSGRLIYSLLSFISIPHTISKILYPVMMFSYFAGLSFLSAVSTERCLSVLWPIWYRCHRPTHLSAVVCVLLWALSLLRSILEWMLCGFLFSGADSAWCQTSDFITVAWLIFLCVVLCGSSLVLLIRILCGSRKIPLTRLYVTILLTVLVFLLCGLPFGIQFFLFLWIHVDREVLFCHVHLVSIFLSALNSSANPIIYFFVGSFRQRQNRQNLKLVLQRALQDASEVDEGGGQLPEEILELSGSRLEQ

SMILES	B-score
O=S(=O)(Nc1ccccc1Cl)c1cccc2nsnc12	inactive
Cc1nc(N2CCN(c3ccccn3)CC2)c2c(C)c(C(=O)Nc3ccc(F)c(Cl)c3)sc2n1	-5.65 (active)
CCc1cc2c(SCC(=O)Nc3ncc(Cl)c(C)c3Cl)ncnc2s1	-4.97 (active)
O=C(c1cc(-c2ccc(Cl)s2)nc2ccccc12)N1CCOCC1	inactive
CC1CCC2CCCCC2N1C(=O)c1cc([N+](=O)[O-])cc([N+](=O)[O-])c1 (stereo not given)	inactive
CN(C)CCc1c[nH]c2ccc(Cn3cncn3)cc12	inactive
Cc1ccc(N(C(=O)Cc2cccs2)C2C=CS(=O)(=O)C2)cc1Cl (stereo not given)	inactive
O=C(CCS(=O)(=O)c1cccc2nonc12)NCCc1ccccc1Cl	inactive
CCOc1ccc(Nc2nc(Cc3nnc(SCC(=O)c4ccc(C)cc4)o3)cs2)cc1	inactive
CCOCCCN1C(=O)C2C(C(=O)Nc3ccc(OCC)cc3)C3C=CC2(O3)C1C(=O)NC1CCCCC1 (stereo not given)	inactive
COc1ccc(NS(=O)(=O)c2cc(NC(=O)CC(=O)c3ccc([N+](=O)[O-])cc3)ccc2C)cc1	inactive
O=C(CN1CCN(c2ccccn2)CC1)NC1CCCCC1	-5.03 (active)
C=CCNC(=O)c1cc(-c2ccccc2O)on1	-5.5 (active)
CCCCOC(=O)CNc1nnc(SCC(=O)OCC)[nH]c1=O	-10.5 (active)
CC(=O)Nc1ccc(S(=O)(=O)N2CCC(C(=O)N[C@@H](Cc3ccccc3)C(=O)O)CC2)cc1	inactive
Cc1ccccc1OCC(=O)Nc1nnc(S(=O)(=O)N2CCCC2)s1	inactive
CCOC(=O)N1CCN(C(=O)COc2ccc(Br)cc2)CC1	inactive
CCOC(=O)CNC(=O)CSc1nnc(COc2ccc(Cl)cc2)n1CC	inactive
COc1cc(C)c(Cl)cc1S(=O)(=O)n1ccnc1	inactive
Cc1nn(-c2ccccc2)c(C)c1NC(=O)COC(=O)c1cc(Cl)ccc1O	inactive
Cc1c(CC(=O)NCC(=O)NCC(=O)O)c(=O)oc2cc3oc4c(c3cc12)CCCC4	inactive
O=C(CN1CCN(c2ccc(Cl)cc2)CC1)c1ccccc1	inactive
COc1cc(CCC(=O)N2CCN(c3ccccc3Cl)CC2)cc(OC)c1OC	inactive
O=S(=O)(CCc1nc2ccccc2o1)c1ccc(Cl)cc1	inactive
COc1ccccc1C1C(C#N)=C(N)Oc2c1c(-c1ccccc1)nn2-c1ccccc1 (stereo not given)	inactive
COc1ccc(C(=O)CSc2n[nH]c(N)n2)cc1	-4.92 (active)
O=[N+]([O-])c1ccc(Oc2ccc(F)cc2Br)c2ccncc12	inactive
CCOc1ccccc1NC(=O)CCN1CCN(S(=O)(=O)c2ccc(OC)cc2)CC1	-4.98 (active)
CCOC(=O)CSc1ncc(-c2cccc(Cl)c2)cn1	inactive
Cc1ccc(S(=O)(=O)N(C)c2nc3ccccc3n3c(C(C)C)nnc23)cc1	inactive
